Results on 27 compounds are retold here after PubChem BioAssay AID651687 (Broad Institute, 2012).

Each structure is given as a SMILES string. Values joined by “and” are separate entries in the source; they are usually repeats but may differ in a detail not shown here. Equal values may be shown once. The whole screen tested about 350,000 compounds, of which about 600 (0.17%) were called active. The sample as a whole holds a higher share of actives than the screen did. A number with no mark means an inactive call.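 The calls were made as follows: active = every replicate shows inhibition of at least 40%; inconclusive = mean inhibition at least 40% but some replicate below; inactive = the rest.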

A short description of the test: compounds lowering acetylated PGC1a in cells – cell-based, U2OS, AlphaScreen, inhibitor mode, primary screen (AID 651687).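 Also: 0% = neutral control wells and 100% = positive control wells.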 The following applies: U2OS PGC1a acetylation, AlphaScreen anti-acetyl-lysine; at 15.6 µM; stronger effect = higher value; with virally co-expressed GCN5 acetyltransferase. (In general: Alpha assays give light when donor and acceptor beads are brought close together.)
The inhibition is the drop in the measured response relative to a control, in per cent. In the case of `Cc1noc(C)c1NC(=O)Nc1ccc2c(c1)CC(=O)N([C@@H](C)CO)C[C@@H](C)[C@H](CN(C)C(=O)NC1CCCCC1)O2`, the inhibition was 0.249%.

For `CCCNC(=O)C[C@H]1CC[C@@H]2[C@H](COC[C@H](O)CN2S(=O)(=O)c2ccccc2F)O1`, the inhibition is -0.728%.

Take `O=C(C[C@@H]1C=C[C@@H](NS(=O)(=O)c2ccc(F)cc2)[C@@H](CO)O1)NCCN1CCCCC1`: the inhibition is 4.96%.

Take `N#C[C@H]1[C@H](c2ccc(-c3cccc(F)c3)cc2)[C@@H](CO)N1C(=O)NC1CCCC1`: the inhibition was 4.29%.

As to `COCC(=O)N1[C@H](CO)[C@@H](c2ccccc2)C12CN(Cc1cc(F)ccc1F)C2`, the inhibition was 3.15%.

For the compound `O=C(CC(F)(F)F)N1C[C@H]2[C@@H](c3ccccc31)[C@H](CO)N2C(=O)Cc1cccnc1`, the inhibition was 0.596%.

For `O=C(C[C@H]1C[C@@H]2c3cc(NC(=O)c4ccc5c(c4)OCO5)ccc3O[C@@H]2[C@@H](CO)O1)NCc1cccnc1`, the inhibition is -3.47%.

Consider `CCC(=O)N(C)C[C@H]1Oc2ncc(-c3ccc(C#N)cc3)cc2C(=O)N([C@@H](C)CO)C[C@H]1C`, for which the inhibition was -11.3%.

Regarding `O=C(CSC(=S)N1CCOCC1)c1ccccc1`, the inhibition is -7.05%.

As for `CC(C)NC(=O)Nc1ccc2c(c1)C(=O)N([C@H](C)CO)C[C@H](C)[C@@H](CN(C)Cc1ccc3c(c1)OCO3)OCCCC[C@H](C)O2`, the inhibition is 4.63%.

Turning to `CN1CCN(CCC(=O)N/N=C/C=C2\N(C)c3ccccc3C2(C)C)CC1`, the inhibition is 17.1%.

On to `COCCCNC(=O)[C@@]1(Cc2ccccc2)COC(c2ccc(OCCCO)cc2)=N1`, for which the inhibition is 4.46%.

As for `Cc1ccc(S(=O)(=O)N2C[C@H](O)COC[C@@H]3O[C@@H](CC(=O)NCC4CCCCC4)CC[C@H]32)cc1`, the inhibition is -0.708%.

Regarding `N#Cc1ccc(-c2ccc([C@@H]3[C@H]4CNC[C@@H]3N4Cc3ccc4c(c3)OCO4)cc2)cc1`, the inhibition was 48.1% (active).

Turning to `Cc1ccnc(NC(=O)c2ccc(Cl)c([N+](=O)[O-])c2)c1`, the inhibition was 3%.

With `C[C@@H]1CN([C@H](C)CO)C(=O)c2cc(NC(=O)c3ccccc3)ccc2O[C@@H](C)CCCCO[C@H]1CN(C)S(=O)(=O)c1ccccc1`, the inhibition is 0.633%.

As for `COc1ccccc1CN1[C@@H]2CNC[C@H]1C2c1ccc(-c2cccc(C#N)c2)cc1` (some centres not stated), the inhibition is 1.68% and -10%.

With `O=C(C1CCCC1)N1CC(=O)N2[C@@H](CO)[C@H](c3ccc(C#CC4CCCC4)cc3)[C@@H]2C1`, the inhibition is -10.1%.

As to `COc1ccc(-c2cnc3c(c2)C(=O)N([C@@H](C)CO)C[C@H](C)[C@@H](CN(C)C(=O)C2CC2)O3)cc1`, the inhibition was -1.45%.

As for `CO[C@@H]1CN(C)C(=O)c2ccc(NC(=O)c3ccccc3F)cc2OC[C@@H](C)N(CC2CCOCC2)C[C@H]1C`, the inhibition is -3.01%.

Regarding `C/C=C/c1ccccc1[C@@H]1[C@@H](C#N)N(C(=O)Cc2ccccn2)[C@H]1CO`, the inhibition is -0.046%.

In the case of `CC1(C(=O)O)CCCN(C(=O)/C=C/c2ccccc2)C1` (configuration not stated), the inhibition is 7.82%.

With `CN1/C(=C\C=C2\N=C(c3ccc(F)cc3)OC2=O)C(C)(C)c2ccccc21`, the inhibition is -0.203%.

In the case of `Cc1oc2c(c1C(=O)N1CCOCC1)C(=O)c1ccccc1C2=O`, the inhibition is 42.9% (active).

Regarding `CC[C@H]1CN2CCc3cc(OC)c(OC)cc3[C@@H]2C[C@@H]1C[C@H]1NCCc2cc(OC)c(OC)cc21`, the inhibition is 83.7% (active).

`CO[C@H]1CN(C)C(=O)c2ccc(NC(=O)C3CC3)cc2OC[C@H](C)N(Cc2ccncc2)C[C@@H]1C`: the inhibition is -7.97%.

As for `CO[C@@H]1CN(C)C(=O)c2ccc(NS(=O)(=O)c3cn(C)cn3)cc2OC[C@H](C)N(CCC(F)(F)F)C[C@@H]1C`, the inhibition is -2.06%.
